Most compounds without a hit are left out; they make up all but 3% or so of the library.
SNCA viab count = counter-screen for SNCA expression inhibitors: cell viability; HEK-293-SNCA-luc viability, GF-AFC fluorescence, 24 h; Potency, µM (top dose mostly 57.1 µM), for the others: at the highest dose activity change, negative = cytotoxicity, most hits filed as cytotoxic; hit rate 0.12% among 150,000;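 further: potency means the concentration at half of the fitted maximal effect; 0% = DMSO-treated cells and -100% = medium-only wells without cells; nearly all actives have a fitted effect of over 30% in size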
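HEK-293-SNCA-luc cells (1500/well) plated 24 h, then exposed 24 h to a dilution series; GF-AFC added 30 min at 37C, fluorescence 405/540 nm; normalised to medium-only and DMSO wells, Hill fit.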
KDM5B inhibitor = KDM5B demethylase inhibition; Q9UGL1; KDM5B demethylase, FDH-coupled NADH fluorescence (FDH is formaldehyde dehydrogenase); Potency, µM (top dose mostly 57.7 µM), hits mostly inhibitors; hit rate 2.6% among 220,000; AID 1347165; further: potency means the concentration at half of the fitted maximal effect; 0% is about no effect; nearly all actives have a fitted effect of over 70% in size
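Here, H3K4me3 peptide (12.5 µM in substrate mix) is demethylated by KDM5BΔAP, 200 nM final, after 10 min compound exposure. Formaldehyde product is coupled through FDH (0.25 U/mL in mix) to NADH fluorescence; 30-min ΔRFU feeds dose-response curves.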
IP6K1 inhibitor = inhibitors of human IP6K1; Q92551; IP6K1 kinase, ADP-Glo luminescence, 2 h; active compounds read low; activity change, % (series mostly up to about 58 µM); hit rate 0.81% among 140,000; AID 1645851; in the data active means activity change below about -25%; further: on the % scale 0 is the no-effect control and ±100 the full control effect
Target sequence (Q92551 whole entry, looked up): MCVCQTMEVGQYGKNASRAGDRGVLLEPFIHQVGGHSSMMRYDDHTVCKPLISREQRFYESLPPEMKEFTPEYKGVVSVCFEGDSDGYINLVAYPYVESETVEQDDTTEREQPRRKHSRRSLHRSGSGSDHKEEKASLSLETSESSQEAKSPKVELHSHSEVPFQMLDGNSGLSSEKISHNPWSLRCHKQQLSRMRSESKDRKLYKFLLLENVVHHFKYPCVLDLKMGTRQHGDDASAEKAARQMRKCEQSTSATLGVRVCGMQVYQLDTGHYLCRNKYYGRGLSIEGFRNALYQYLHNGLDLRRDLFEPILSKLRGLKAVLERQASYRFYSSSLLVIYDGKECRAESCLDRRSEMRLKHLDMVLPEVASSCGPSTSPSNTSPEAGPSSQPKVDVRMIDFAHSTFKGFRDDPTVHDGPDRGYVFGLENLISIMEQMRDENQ
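ADP-Glo luminescence measures ADP made by human IP6K1 during a 2 h RT reaction with ATP/IP6 (mix at 1.3 mM/130 uM); top library doses 57.5 and 19.1 uM final.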
SNCA expr inhib = inhibitors of alpha-synuclein (SNCA) gene expression | HEK-293 SNCA-luciferase knock-in, luminescence, 24 h | Potency, µM (top dose mostly 57.2 µM), inactives show at the top dose activity change, negative = inhibition, usual class: inhibitors | hit rate 0.17% among 140,000;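 further: potency means the concentration at half of the fitted maximal effect; plate controls were DMSO cells for no effect and cell-free wells for full effect; nearly all actives have a fitted effect of over 45% in size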
IP6K1 conf = confirmation of human IP6K1 inhibitors. shares compounds with IP6K1 inhibitor. recombinant IP6K1 kinase, ADP-Glo luminescence, 2 h. Potency, µM (top dose mostly 49 µM), without a hit: top-dose activity change, negative = inhibition, most hits filed as inhibitors. hit rate 13% among 1,200; further: potency means the concentration at half of the fitted maximal effect; on the % scale 0 is the no-effect control and ±100 the full control effect; nearly all actives have a fitted effect of over 65% in size
* marks the source's active call; other numbers are inactive results; i = inactive; ? = inconclusive; nt = not tested or not shown; [ ] = dose if it differs, or a comment. Unless noted, the call rests on the fitted dose curve; in most records, active means well fitted curve in the direction sought with a large enough effect; inconclusive means small, poorly fitted or top-dose-only effect, or another doubt; inactive means no such curve, though single readings can be large; an effect the other way counts as inactive or inconclusive.

SMILES	SNCA viab count	KDM5B inhibitor	IP6K1 inhibitor	SNCA expr inhib	IP6K1 conf
COc1ccc(OC)c([S+](=O)([O-])c2nnn3c2nc(N2CCOCC2)c2ccccc23)c1	2%	i	14	20%	nt
CC(=O)N1CC2(Cc3ccccc3N(C(C)=O)C2)C1	-3%[87.6 µM]	i	-7	-7%[87.6 µM]	nt
Cc1ccc(Nc2ccnc(N3CCC(NC(=O)N(C)C)CC3)n2)cc1	-9%[87.6 µM]	nt	12	-11%[87.6 µM]	nt
CN1C[C@@H](NC(=O)Nc2ccccc2)C[C@H]1c1nc(-c2ccccc2)no1	2%[87.6 µM]	35µM*	-25*	49%[87.6 µM]	?
CN(c1ccccc1)c1cc(=O)c2ccnc(-c3cncnc3)c2o1	9%[87.6 µM]	?	-26*	-28%[87.6 µM]	8%
COC(=O)N1CC2(Cc3ccccc3N(C(C)=O)C2)C1	19%[87.6 µM]	i	-25*	16%[87.6 µM]	1%
COC(=O)c1c(SCC(=O)Nc2cc(C)cc(C)c2)[nH]c2ccccc2c1=O	-11%	i	-47*	-21%	?
Cc1ccc(C(=O)NC2=NC(c3ccc(C)cc3)CC(=O)N2)cc1 (stereo unspecified)	-1%	i	-26*	-2%	-6%
O=C1OC2(c3ccccc31)c1cc(Br)c(O)c(Br)c1Oc1c2cc(Br)c(O)c1Br	-12%[23.9 µM]	nt	-69*	-43%[25.6 µM]	3.3µM*
CC1=C(C(=O)Nc2ccc(C)cc2C)C(c2cccs2)n2nc(SCc3ccccc3Cl)nc2N1 (stereo unspecified)	3%	i	-26*	18%	23%
Cc1ccc(OCC(=O)N2CCC(CC(=O)N(C)Cc3ccccc3)C2)cc1 (stereo unspecified)	-11%	nt	6	-11%	nt
O=C1CO[C@H]2CN(c3nccc(C(F)(F)F)n3)C[C@H]2N1Cc1ccc(F)cc1	-2%[87.6 µM]	i	-3	24%[87.6 µM]	nt
O=C(NCc1ccccn1)[C@H]1CN(Cc2ccccc2)C[C@H]1C(=O)O	14%	i	0	-16%	nt
Cc1cc2c(C(C)C)c(O)c(O)c(C=O)c2c(O)c1-c1c(C)cc2c(C(C)C)c(O)c(O)c(C=O)c2c1O	?	nt	-59*	?	?
COCCn1ccc2c(C3=CCOCC3)nc(-c3cccc(NC(C)=O)c3)cc21	0%[87.6 µM]	35µM*	-13	3%[87.6 µM]	nt
CCOCCNC(=O)CNC(=O)c1ccc(-c2cccc(C(F)(F)F)c2)cc1	-6%[12.5 µM]	nt	-1	69%	nt
O=C(NCCO)c1ccc(-c2ncc3cnc(C4=CCOCC4)cn23)cc1	2%[87.6 µM]	32µM*	-14	6%[87.6 µM]	nt
Cc1cc(Nc2ncc3cc(-c4c(Cl)cccc4Cl)c(=O)n(C)c3n2)ccc1F	-19%	nt	6	nt	nt
CC1(COc2cccnc2)COc2ccc(C(=O)NCc3cnccn3)cc2N1 (stereo unspecified)	15%[87.6 µM]	i	-8	-26%[87.6 µM]	nt
COc1ccc(-c2noc(CCCC(=O)N3CCCn4nc(-c5ccc(F)cc5)cc4C3)n2)cc1OC	?	nt	18	-19%	nt
O=C(O)c1ccc(-c2nc3ccncc3[nH]2)cc1	?	?	0	?	nt
COc1ccccc1-c1cc(C(=O)NCCCc2ccccc2)nn2cnnc12	-8%[12.5 µM]	nt	-2	?	nt
Cc1ccc(-c2nnn3c2nc(N2CCC(C)CC2)c2ccccc23)cc1	-15%	?	-29*	83%	-9%
COc1cc2c(cc1OC)C(C[C@H]1CN(C(=O)c3ccccc3)CC[C@H]1CC(=O)O)=NCC2	8%	i	8	-2%	nt
Cc1nn(-c2ccccc2)c2c1C(C)N(C1CCN(C(=O)c3ccc(F)cc3)CC1)C2=O (stereo unspecified)	nt	nt	-12	nt	nt
SMILES	SNCA viab count	KDM5B inhibitor	IP6K1 inhibitor	SNCA expr inhib	IP6K1 conf
COc1ccc(NC(=O)C2=CC(c3ccco3)=NS(=O)(=O)N2C)cc1	1%	i	-30*	27%	-20%
O=C(CC1C(=O)NCCN1Cc1ccccc1)NC1C2CC3CC(C2)CC1C3 (stereo unspecified)	4%	i	19	17%	nt
Cc1cccc(-c2cccc(CN3CCC(NC(=O)C(C)(C)C)CC3)c2)c1	0%	nt	2	-3%	nt
O=C1NC(=NC2CCCCC2)C2(CCCN(Cc3ccccc3)C2)N1c1cc(F)cc(F)c1 (stereo unspecified)	?	i	-21	?	nt
Cc1ccc(-c2ccc(=O)n(CCC(=O)NCCc3ccccc3)n2)cc1	0%	?	-27*	22%	-12%
Cc1ccc(NC(=O)/C(C#N)=C/c2cc(C)n(-c3ccc(Br)cc3)c2C)cc1C	?	?	-29*	?	-11%
COc1cccc(-c2ccc(C(=O)NCCNC(=O)c3ccccc3F)cc2)c1	nt	nt	18	nt	nt
